# In PubChem BioAssay AID463173 (ICCB-Longwood Screening Facility, Harvard Medical School, 2010):
# Hit rate of the full screen: of about 52,000 compounds, about 4,300 (8.3%) were called active. The sample holds actives, similar compounds and a random draw of the others, so the mix is not that of the screen. Unmarked numbers belong to inactive results. Cut-off read from the data, not from the text of the source: active = survival mostly below about 52% (no sharp cut-off); inactive = mostly above about 56%.
# Test system: DeltatarO mutant
# Assay: S. aureus survival, RN4220 and DeltatarO strains – OD600, teichoic acid synthesis inhibitors, primary screen (AID 463173)
# Conditions: S. aureus RN4220 wild type/DeltatarO growth, OD600, 18 h, active compounds read low, screened at 18.75 µg/mL (by protocol)
row,SMILES,survival
1,O=C(CN1c2ccc(Br)cc2-c2ccccc2S1(=O)=O)N1CCCCC1,91%
2,CCOC(=O)N1CCC(NC(=O)c2cnn(-c3ccc(OC)cc3)c2C2CCN(C(=O)OC(C)(C)C)CC2)CC1,84%
3,CC1=C(c2ccc(C)cc2)S(=O)(=O)N(Cc2ccc(C(=O)NCc3ccccc3F)cc2)C1=O,80%
4,C(=N\N1CCN(c2ccccn2)CC1)/c1ccco1,100%
5,COC(=O)c1cc2occc2n1Cc1ccc(F)cc1Cl,30% (active)
6,CCc1ccccc1N(CC)C(=O)C1CCN(c2ncnc3c2nc2n3CCCCC2)CC1,83%
7,CCN(CC)c1cc(C)c2cc(NC(=O)/C=C/c3ccccc3OC(C)C)ccc2n1,71%
8,Cc1ccc(C(=O)CCC(=O)Nc2ccc(C)cc2C)cc1,115%
9,CCOC(=O)c1c(C)oc2ncnc(NCCCN3CCN(c4cc(C)ccc4C)CC3)c12,101%
10,COc1ccc(-n2ccnc2SCC(=O)Nc2cccc(OC)c2)cc1,98%
11,Cc1ccc(C2=NN(CC(=O)NCCCN(CC(C)C)CC(C)C)C(=O)CC2)cc1,83%
12,CC(C)Oc1ccccc1NC(=O)CSc1nccn1C,60%
13,COC(=O)c1cc2sc(C)cc2n1Cc1ccc(Br)cc1F,89%
14,COc1cccc(-c2nnc(SCC(=O)NC3CCCCC3)o2)c1,73%
15,COCCNC(=O)CN1C(=O)COc2ccc(S(=O)(=O)N3CCOCC3)cc21,88%
16,COc1ccccc1CNC(=O)CCCc1nnc2n(CC(C)C)c(=O)c3sccc3n12,95%
17,Cc1nn(C(C)C(=O)NCc2ccco2)c(=O)c2nn(-c3ccccc3)c(C)c12 (stereo not drawn),37% (active)
18,Cc1ccccc1S(=O)(=O)Cc1ccc(C(=O)NCc2ccccc2Cl)o1,56%
19,Cc1ccccc1CNC(=O)c1cc2cc(S(=O)(=O)N3CCCCC3)ccc2n1C,102%
20,CCOc1ccc(CCNc2nc3c(-c4ccc(C)cc4)nnn3c3ccccc23)cc1OCC,88%
21,COc1cc(NC(=O)c2noc3c2CCc2ccccc2-3)cc(OC)c1OC,88%
22,CCN(CC)S(=O)(=O)c1nnc(NC(=O)COc2ccccc2Cl)s1,95%
23,Cc1ccc(C2C=C(c3ccccc3)Nc3nc(NS(C)(=O)=O)nn32)cc1 (stereo not drawn),67%
24,CCN(CC)c1ccc(NC(=O)CN2CCN(c3ccccc3F)CC2)cc1,75%

row,SMILES,survival
1,Cc1nc2nc(NCc3ccccc3Cl)[nH]n2c(=O)c1Cc1ccccc1,83%
2,O=c1n(Cc2ccc(F)cc2)c2ccccc2c2nc(-c3ccccc3)nn12,86%
3,CCOC(=O)c1c(S(=O)(=O)N2CCC(C(=O)Nc3cccc(C)n3)CC2)c(C)n(C)c1C,94%
4,COc1ccc(Br)c2c1-c1nc(NC(=O)c3cccc(C)c3)sc1C2,44%
5,CCN(CC)C(=O)CSc1nc(-c2ccccc2)cc(-c2ccc(OC)cc2)c1C#N,45% (active)
6,Cc1cccc(C)c1OCCn1c(CCNC(=O)C2CCCCC2)nc2ccccc21,57%
7,CCCCN(Cc1ccco1)C(=O)c1cc2c(s1)-c1c(C)cccc1OC2,-2% (active)
8,Cc1ccc(NC(=O)c2nc(S(C)(=O)=O)ncc2N(Cc2ccc(C(C)(C)C)cc2)Cc2ccco2)cc1C,52%
9,CCOc1cc(CNCCSc2nnnn2-c2ccccc2)ccc1OC,60%
10,COc1ccc(C(=O)NCc2ccc3c(c2)CCN3C(=O)c2ccc(Cl)cc2)c(OC)c1,94%
11,Cc1ccc(NS(=O)(=O)c2ccc3c(c2)N(C)C(=O)CC(=O)N3C)cc1Cl,72%
12,O=S1(=O)c2ccccc2N(Cc2cccc(Cl)c2)c2ccccc21,0% (active)
13,CCOc1ccc(-n2c(=O)c3c(C)c(C)sc3n(CC(=O)NCCc3ccccc3)c2=O)cc1,84%
14,OC1(c2ccccc2)CCN(Cc2ccccc2)CC1,73%
15,COc1cccc(CNC(=O)c2nn(-c3ccccc3Cl)nc2CO)c1,85%
16,CCOc1ccc(-c2nc(Cn3c(=O)cc(-c4ccccc4)c4c(C)nn(C)c43)c(C)o2)cc1,128%
17,CC(=O)Nc1nonc1-c1nnc(SCc2ccc(F)cc2Cl)n1C,45%
18,Cc1ccc(CSc2nnc3[nH]c(=O)cc(C)n23)cc1,71%
19,Cc1ccc(C)c(N2CCN(C(=O)C3CCCN(S(=O)(=O)c4cccc5nonc45)C3)CC2)c1 (stereo not drawn),76%
20,CC1=C(C(=O)Nc2cccnc2)C(c2ccccc2Cl)n2nc(-c3ccccc3)nc2N1 (stereo not drawn),74%
21,Cc1cccc(NC(=O)CSc2nc(=O)n(CCN3CCOCC3)c3c2CCC3)c1,86%
22,COc1ccc(-c2nc(CS(=O)(=O)CC(=O)NCc3ccccc3Br)c(C)o2)cc1,41% (active)
23,CCCCN1CC(c2nc3ccccc3n2CCCCOc2ccccc2C)CC1=O (stereo not drawn),34% (active)
24,c1ccc(C(c2cccs2)c2c[nH]c3ccccc23)cc1 (stereo not drawn),-1% (active)

row,SMILES,survival
1,COc1ccc(OC)c(CNC(=O)c2nn(C)c3c2CS(=O)(=O)c2ccccc2-3)c1,74%
2,O=C(CC(c1ccccc1)c1ccccc1)N1CCN(Cc2ccc3c(c2)OCO3)CC1,67%
3,CN(Cc1ccccc1)C(=O)CSc1nnc(-c2cccc(Cl)c2)o1,85%
4,OCc1cnc(SCc2ccccc2F)n1Cc1ccc(F)cc1,87%
5,Cc1ccc(C(=O)CC2(O)C(=O)N(CCc3ccccc3)c3ccc(Cl)cc32)cc1 (stereo not drawn),17% (active)
6,COc1cccc(NC(=O)c2oc3ccccc3c2C)c1,106%
7,COc1ccc(CCNC(=O)CCn2c(=O)c3ccccc3n(Cc3c(C)cc(C)cc3C)c2=O)cc1OC,89%
8,Cc1ccc(C)c(NC(=O)CCCn2nc(C)c3sc4ccccc4c3c2=O)c1,85%
9,COc1ccc2c(Sc3ccc(Cl)cc3)c(C(=O)N3CCCCC3)[nH]c2c1,40% (active)
10,COc1ccc(S(=O)(=O)N2CCN(c3ccccc3F)CC2)cc1-c1noc(C)n1,59%
11,CCOc1ccc(NC(=O)CSc2oc(-c3ccco3)nc2S(=O)(=O)c2ccccc2)cc1,101%
12,Cc1cccc(Cn2c(SCc3ccc(C(=O)NC4CCCC4)cc3)nc3ccncc32)c1,54% (active)
13,COC(=O)c1sccc1S(=O)(=O)N(CC(=O)NCc1ccccc1)c1ccc(C)cc1,95%
14,CCc1ccc(OCC(=O)Nc2cc3oc4ccccc4c3cc2OC)cc1,47% (active)
15,CC(=O)N1CCCc2cc(S(=O)(=O)N3CCCC(C(=O)Nc4cc(Cl)ccc4C)C3)ccc21 (stereo not drawn),124%
16,O=C(c1cccs1)N1CCCC(c2nc3c(nnn3Cc3ccc(F)cc3)c(=O)[nH]2)C1 (stereo not drawn),101%
17,Cc1nc(C)c(CCNS(=O)(=O)c2ccc(F)cc2)s1,119%
18,O=C(c1ccc2c(c1)N(Cc1ccc(Cl)cc1)C(=O)c1ccccc1S2(=O)=O)N1CCN(Cc2ccccc2)CC1,78%
19,O=C(Nc1ccccc1-c1nc2ccccc2s1)c1ccc(F)cc1,81%
20,CN1CCN(C(=O)C(=O)Nc2c3c(nn2-c2ccc(Cl)cc2)CSC3)CC1,72%
21,CC1Cc2cc(S(=O)(=O)CCC(=O)NCc3ccccc3Cl)ccc2N1C(=O)C1CC1 (stereo not drawn),89%
22,O=c1cc(COc2ccccc2Cl)nc2scc(-c3ccccc3)n12,81%
23,C=CCc1c(C)[nH]c2ccccc2c1=O,98%
24,CCOCCc1nn2c(=O)cc(COC(=O)c3ccc(NC(=O)c4cccs4)cc3)nc2s1,112%

row,SMILES,survival
1,CCOc1ccccc1NC(=O)c1c(NC(=O)Cc2ccc(OC)cc2)sc2c1CCC2,61%
2,O=C(CSc1nc2c([nH]c3ccccc32)c(=O)n1-c1ccccc1)N1CCCCCC1,95%
3,CCOC(=O)N1CCC(NC(=O)c2cnn(-c3cccc(Cl)c3C)c2C2CCN(C(=O)OC(C)(C)C)CC2)CC1,20% (active)
4,Cc1nc2nc(C(F)(F)F)[nH]c2cc1Br,4% (active)
5,CCCN1CCN(CC2=C(C(=O)OCC)C(c3cccc(OC)c3OC)NC(=O)N2)CC1 (stereo not drawn),94%
6,O=C(CN1C(=O)c2cccc3cccc1c23)Nc1ccccc1Br,63%
7,Cc1cccc(N2CCN(C(=O)c3cnc4c(C)cccn4c3=O)CC2C)c1 (stereo not drawn),32% (active)
8,CCOc1ccc(Sc2cc(C(=O)NC(C)c3ccccc3)c3ccccc3n2)cc1 (stereo not drawn),75%
9,O=C(Nc1nnc(S(=O)(=O)N2CCCCCC2)s1)c1ccccc1Br,43% (active)
10,O=C(NCC1CCCO1)c1cc2ccccc2oc1=O (stereo not drawn),80%
11,CCOc1ccccc1CNC(=O)C1CCN(S(=O)(=O)c2ccc3c(ccn3C)c2)CC1,96%
12,COc1ccc(CC(=O)Nc2nc3c(s2)CC(C)CC3)cc1 (stereo not drawn),75%
13,Cn1c(=O)sc2cc(NS(=O)(=O)c3ccc(C(C)(C)C)cc3)ccc21,92%
14,CCOCCc1nn2c(=O)cc(COC(=O)c3cccc(C)c3)nc2s1,-5% (active)
15,CC(C)(C)NC(=O)COc1ccc(CNc2ccc3c(c2)OCCO3)cc1,87%
16,COc1ccc(-c2noc(CNC(=O)c3ccco3)n2)cc1,87%
17,CCN1CCc2nc3sc(C(=O)Nc4ccccc4OC(F)(F)F)c(N)c3cc2C1,44% (active)
18,CCC(=O)N1CCc2cc(Br)cc(S(=O)(=O)NCCc3ccccc3)c21,43% (active)
19,CCOC(=O)c1c(NC(=O)c2ccccc2OCC)sc2c1CCC(CC)C2 (stereo not drawn),-2% (active)
20,COc1ccccc1C(=O)N1CCC(c2c[nH]c3ccccc23)(c2c[nH]c3ccccc23)CC1,98%
21,CSc1ccc(CCNC(=O)CCn2c(=O)c3cccn3c3ccc(F)cc32)cc1,48%
